High-throughput results from PubChem.
MITF inh: blocks human microphthalmia-associated transcription factor. O75030. AlphaScreen MITF homodimerization, bead proximity signal. inhibition, % at 2.6 µM. hit rate 0.91% among 650,000. AID 1259374; in the data active means inhibition above about 50%;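 further: 0% = vehicle wells with protein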
FBW7 activator: human FBW7 E3 ligase activation, primary screen; Q969H0; AlphaScreen FBW7–phospho-cyclin E peptide binding, activator screen; normalized activity (activation), % at 26.1 µM; hit rate 0.13% among 650,000; in the data active means normalized activity above about 1.9%;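 further: purified mutant Fbw7 with reduced substrate affinity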
Target sequence (Q969H0 whole entry, looked up): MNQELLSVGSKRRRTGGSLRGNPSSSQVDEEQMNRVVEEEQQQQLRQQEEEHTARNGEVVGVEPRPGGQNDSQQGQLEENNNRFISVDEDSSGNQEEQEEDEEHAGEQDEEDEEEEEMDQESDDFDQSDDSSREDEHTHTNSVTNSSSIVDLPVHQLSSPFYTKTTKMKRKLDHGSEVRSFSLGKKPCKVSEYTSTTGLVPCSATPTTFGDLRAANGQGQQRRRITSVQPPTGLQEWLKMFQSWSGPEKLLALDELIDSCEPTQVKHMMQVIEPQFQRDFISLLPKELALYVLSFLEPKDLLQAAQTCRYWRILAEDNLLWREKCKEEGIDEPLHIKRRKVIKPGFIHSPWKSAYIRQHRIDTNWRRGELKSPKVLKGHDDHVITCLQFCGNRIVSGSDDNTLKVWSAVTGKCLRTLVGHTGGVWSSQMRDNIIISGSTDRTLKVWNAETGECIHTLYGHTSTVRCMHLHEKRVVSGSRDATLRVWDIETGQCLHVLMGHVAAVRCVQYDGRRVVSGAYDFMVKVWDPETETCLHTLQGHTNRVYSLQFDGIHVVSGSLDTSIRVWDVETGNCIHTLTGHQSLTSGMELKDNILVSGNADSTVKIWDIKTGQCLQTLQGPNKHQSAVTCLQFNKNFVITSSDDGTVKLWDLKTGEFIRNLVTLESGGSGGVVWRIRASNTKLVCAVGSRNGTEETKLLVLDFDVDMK
TEAD-YAP block: TEAD-YAP interaction inhibition; HEK-TIYL cells, TEAD-Gal4/YAP UAS-luciferase luminescence; inhibition, % at 9.12 µM; hit rate 1.4% among 640,000; in the data active means inhibition above about 32%;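 further: 0% = median of test compound wells and 100% = reference inhibitor wells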
GPR151 activ: activators of human GPR151 | PathHunter beta-arrestin GPR151 cells, luminescence | activation, % at 11.2 µM | hit rate 1% among 650,000 | AID 1508602; in the data active means activation above about 4.9%;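 further: 0% = median of compound wells and 100% = cells with positive control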
MITF inh conf: confirmation of human MITF inhibitors; shares compounds with MITF inh; inhibition, % at 2.6 µM; AlphaScreen MITF homodimerization, biotin/His-MITF beads; hit rate 16% among 4,700;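 active means inhibition above a cutoff derived from the DMSO control wells, cut at about 28% in these data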;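 further: 0% = MITF dimer wells with DMSO only; inhibitors lower the bead chemiluminescence by keeping MITF from dimerizing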
AlphaScreen DR: AlphaScreen optical interference, dose response counter-screen. shares compounds with MITF inh. AlphaScreen optical interference counterscreen, cell-free. IC50, µM. hit rate 6% among 480. AID 1259373; call rule not given here
AlphaScreen intf2: optically interferes with AlphaScreen signal | shares compounds with MITF inh | LysRS AlphaScreen counterscreen, signal interference, triplicate | inhibition, % at 2.6 µM | hit rate 7.6% among 4,700;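 active means inhibition above a cutoff derived from the DMSO control wells, cut at about 30% in these data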
* = called active by the depositor; / = not tested or not shown. An excerpt weighted towards active compounds, which were near 3.5% of everything screened.

SMILES | MITF inh | FBW7 activator | TEAD-YAP block | GPR151 activ | MITF inh conf | AlphaScreen intf2 | others
Clc1cccc(CN2CCN(C3CCCCC3)CC2)c1 | 74* | 0 | -6 | -1 | -4 | -5
COc1cc(CN(C)CCN(C)C)cc(OC)c1 | 64* | 0 | -3 | -1 | 1 | -1
COc1ccc(-c2noc(CSc3ccc(C)cc3)n2)cc1OC | -11 | 0 | -1 | 1 | / | /
Cc1ccc(C2OC3(C(=O)c4ccccc4C3=O)C(c3ccccc3)C23C(=O)c2ccccc2C3=O)cc1 (stereo unspecified) | 1 | 0 | 9 | 0 | / | /
O=c1cc(CSc2nc(NCc3ccc4c(c3)OCO4)c3ccccc3n2)nc2ccccn12 | 4 | 1 | 12 | -2 | / | /
Cc1ccc(C2C(C(=O)c3ccco3)=C(O)C(=O)N2CCCN(C)C)o1 (stereo unspecified) | 18 | 0 | 1 | -2 | / | /
COc1ccc(OC)c(NC(=O)c2cc3ccc(O)cc3oc2=Nc2ccc(C(=O)O)cc2)c1 | 55* | 0 | 6 | 0 | 79* | -15 | AlphaScreen DR=>5.5
COc1ccc(F)cc1S(=O)(=O)Nc1ccc2nc(C)n(-c3ccc(Cl)cc3)c(=O)c2c1 | 24 | 1 | 23 | 1 | / | /
CCCCSc1ncnc2c1c(-c1ccccc1)cn2-c1ccc(OCC)cc1 | -9 | 0 | 7 | 0 | / | /
COCCNC(=S)NNC(=O)c1ccc(Cl)cc1Cl | -12 | 0 | -7 | 0 | / | /
FC(F)(F)c1ccc(-c2cnnc(N3CCCCCC3)n2)cc1 | 2 | 0 | 7 | 0 | / | /
CCN1CCN(CCCOc2ccc([N+](=O)[O-])cc2)CC1 | 66* | 0 | 13 | 0 | 7 | 16
N#Cc1c(-c2ccc(F)cc2)cc2c(c1N)c(=O)oc1ccccc12 | -4 | 0 | -5 | 1 | / | /
COc1ccccc1-c1cn2c(NC(=O)c3ccccc3)cnc2cn1 | 1 | 0 | 5 | 0 | / | /
C=Cn1ccnc1P(c1ccccc1)c1nccn1C=C | 104* | -1 | -8 | -1 | 110* | 100*
Cc1ccc(CC(=O)N(Cc2ccccn2)c2nc3c(F)cccc3s2)c(C)c1 | -3 | 0 | -8 | 0 | / | /
Cc1ccc(OCCn2c(SCCO)nc3ccccc32)c(C(C)C)c1 | 1 | 0 | -5 | 1 | / | /
CCOc1ccccc1/C=N\NC(=O)c1ccco1 | 70* | 0 | -42 | 0 | 2 | 9
Cc1nnc(/N=C2/NC(=O)CS2)s1 | 11 | 0 | 6 | -1 | / | /
COc1ccc(CCNc2nc(-c3sc(C)nc3C)cs2)cc1OC | 71* | 0 | -10 | -1 | 11 | 14
COc1ccc(C(=O)CN2CCN(C)CC2)cc1 | 76* | 0 | -7 | 0 | 0 | 4
CCOC(=O)C1=C(C)N=c2s/c(=C/c3ccc(OC(C)=O)cc3OC(C)=O)c(=O)n2C1c1ccccc1Cl (stereo unspecified) | 1 | 0 | 3 | 1 | / | /
CC1=C(C(=O)OC(C)C(C)(C)C)C(c2ccccc2)NC(=O)N1 (stereo unspecified) | 6 | 0 | -9 | 1 | / | /
CCN1CCN(C(=O)C2CCN(Cc3ccc(Cl)c(Cl)c3)CC2)CC1 | 63* | 1 | 3 | -1 | -15 | -5
O=C(OC1(C(F)(F)F)C(=O)Nc2cc3c(cc21)OCO3)c1ccc(Cl)nc1 (stereo unspecified) | 81* | 0 | -3 | 0 | 71* | -25 | AlphaScreen DR=>7.1
SMILES | MITF inh | FBW7 activator | TEAD-YAP block | GPR151 activ | MITF inh conf | AlphaScreen intf2 | others
O=C(NCCc1ccc(O)cc1)c1ccnc(-c2cccs2)c1 | 51* | 0 | 7 | 1 | 51* | 0 | AlphaScreen DR=>6.8
COC(=O)c1sc(NC(=O)CN2CCCCC2C)c(C(=O)OC)c1C (stereo unspecified) | 59* | 0 | 3 | 3 | 1 | 0
O=C(c1ccccc1F)N1CCN(Cc2cccc(F)c2)CC1 | 54* | 0 | -6 | 1 | -3 | 4
CCn1c(=NC(=O)c2cccc(N3C(=O)CCC3=O)c2)sc2cccc(F)c21 | -11 | 0 | -1 | 1 | / | /
O=C(NC1CCCCC1)N1CCN2C(=O)[C@@H]3CCCN3C(=O)[C@H]2C1 | 82* | 0 | 8 | 1 | 71* | -12 | AlphaScreen DR=>6.5
COc1ccc(CCN2CCc3nc4ccncc4cc3C2)cc1 | 51* | 1 | 2 | 1 | 23 | 34*
CC1=C(c2ccc(C)cc2)S(=O)(=O)N=C1Nc1ccccc1Cl | 4 | 0 | -44 | 0 | / | /
CCOc1ccccc1C1CC(=O)NC(SCC)=C1C#N (stereo unspecified) | 12 | 0 | 7 | 0 | / | /
CC(=O)N1CCN(c2ccc(NC(=S)NC(=O)c3ccccc3)cc2)CC1 | 52* | 0 | -7 | 0 | 8 | 20
Cc1c(C(=O)Nc2ccc(Oc3ccccc3)cc2)sc2ncn(CC(=O)N3CC(C)CC(C)C3)c(=O)c12 (stereo unspecified) | 4 | 0 | 5 | 3 | / | /
O=C(Cc1ccc(F)cc1)Nc1c2c(nn1-c1ccccc1)CS(=O)C2 (stereo unspecified) | 15 | 0 | -3 | 0 | / | /
Cn1c(=O)c(C(=O)NCc2ccccn2)c(O)c2ccccc21 | 0 | 0 | -47 | 3 | / | /
COC(=O)c1c(N2C(N)=C(C#N)C(c3cccc([N+](=O)[O-])c3)C3=C2CC(C)(C)CC3=O)sc2c1CCCCC2 (stereo unspecified) | -16 | 0 | 0 | 0 | / | /
CC1(C)Cc2c(sc3nc(NNC(=O)c4ccccc4)[nH]c(=O)c23)CO1 | 73* | 0 | 7 | 0 | 13 | 9
Cc1ncc(CO)c(/C=N/NC(=O)c2ccc([N+](=O)[O-])cc2Cl)c1O | 67* | 0 | 10 | -1 | 13 | 96*
CCC(C)(C)c1ccc(OCCN2CCNCC2)cc1 | 72* | 0 | 6 | 0 | -17 | -7
COc1ccc(-c2nnc(NC(=O)Cc3cccc4ccccc34)o2)cc1 | 1 | 0 | 0 | 1 | / | /
Oc1cccc(C(c2ccc3cccnc3c2O)N2CCCC2)c1 (stereo unspecified) | 39 | -1 | 18 | 1 | / | /
CN(C)CCOc1cc(-c2ccnc(N)n2)ccc1NC(=O)[C@H]1Cc2ccccc2CN1 | 10 | 0 | 14 | 0 | / | /
Cc1cccc(Nc2c([N+](=O)[O-])cc([N+](=O)[O-])c3nonc23)c1 | 56* | 0 | -14 | 0 | -5 | 6
Cc1cc(C(=O)COC(=O)c2cccc(S(=O)(=O)N(C)C)c2)c(C)n1CC1CCCO1 (stereo unspecified) | 22 | 0 | -23 | -1 | / | /
COc1ccc(/C=N/N=C2\NC(=O)C(CC(=O)Nc3ccc(C)cc3)S2)cc1 (stereo unspecified) | 73* | 0 | 3 | 0 | 6 | -4
COc1cc(C2CC(=O)NC3=C2C(=O)CC(c2ccc(OC)c(OC)c2)C3)ccc1O (stereo unspecified) | 17 | 1 | 10 | -1 | / | /
CC1CCC(N2CCN(Cc3ccccc3F)CC2)CC1 (stereo unspecified) | 63* | 0 | 7 | -1 | -4 | 10
CCCNC(=O)c1cc(N2CCN(Cc3ccc4c(c3)OCO4)CC2)nc2ccccc12 | -4 | 0 | -9 | 0 | / | /
SMILES | MITF inh | FBW7 activator | TEAD-YAP block | GPR151 activ | MITF inh conf | AlphaScreen intf2 | others
O=C(NNC(=S)Nc1ccc(Cl)c(Cl)c1)c1ccccn1 | 114* | -1 | 39* | 0 | 110* | 100*
Cc1cc(C(C)(C)C)ccc1OCCOCCN1CCN(C)CC1 | 49 | 0 | -5 | 0 | / | /
O=C(N/N=C\c1cccc(Cl)c1)c1n[nH]c2c1CCCC2 | 16 | 0 | 25 | 1 | / | /
COc1ccccc1-c1c(C)nn2c(N3CCN(c4ccccn4)CC3)cc(C)nc12 | -5 | 0 | 0 | 2 | / | /
O=C(O)C1CCN(c2ncc(-c3ccc(Cl)cc3)cn2)CC1 | 61* | 0 | -17 | 1 | 10 | 9
CCOc1ccccc1OCCN1CC(C)CC(C)C1 (stereo unspecified) | 78* | 0 | -11 | 0 | 18 | 12
